Sampled rows, rich in hits. Any-hit rate of the full collection: about 4.7%.
TRHR agonist: qHTS for Small Molecule Agonists and Allosteric Enhancers of Human TRH Receptor: Primary Screen for Agonists; Thyrotropin-releasing hormone receptor (Homo sapiens), P34981; AID 493084, 2011; activation, % at 2 µM; TRHR cells, calcium flux fluo-8, FDSS agonist mode; 0.18% of 360,000 active
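TRHR-expressing cells loaded with fluo-8 calcium dye; 23 nL library compound pin-transferred, kinetic FDSS fluorescence (Ex 480/Em 530) recorded about 180 s for agonist-induced calcium release, before a 10 nM TRH EC20 addition for potentiator mode.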
D1 potentiator: Potentiators of Human D1 Dopamine Receptor: qHTS; D(1A) dopamine receptor (Homo sapiens), P21728; HEK293 TREx D1 cells, calcium flux, dopamine EC20 potentiation; potentiation, % at 10 µM; 0.036% of 360,000 active; AID 504651, 2011; in the data active = potentiation above about 30%
Target sequence (P21728 whole entry, looked up): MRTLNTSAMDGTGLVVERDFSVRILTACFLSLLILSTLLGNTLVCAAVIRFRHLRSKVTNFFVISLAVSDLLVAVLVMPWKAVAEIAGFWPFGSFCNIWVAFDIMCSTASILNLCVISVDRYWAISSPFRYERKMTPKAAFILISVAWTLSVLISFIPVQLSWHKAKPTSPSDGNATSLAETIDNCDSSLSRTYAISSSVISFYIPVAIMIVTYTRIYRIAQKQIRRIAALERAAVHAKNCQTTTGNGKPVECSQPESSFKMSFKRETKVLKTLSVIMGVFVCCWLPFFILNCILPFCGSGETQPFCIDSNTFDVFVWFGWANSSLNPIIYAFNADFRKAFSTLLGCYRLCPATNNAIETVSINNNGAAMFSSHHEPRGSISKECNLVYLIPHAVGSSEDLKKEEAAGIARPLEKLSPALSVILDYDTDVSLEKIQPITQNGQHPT
TRHR PAM: qHTS for Small Molecule Agonists and Allosteric Enhancers of Human TRH Receptor: Primary Screen for Enhancers; Thyrotropin-releasing hormone receptor (Homo sapiens), P34981; TRHR cells, fluo-8 calcium fluorescence, EC20 TRH enhancement; enhancement, % at 2 µM; 0.66% of 360,000 active; in the data active = enhancement above about 30%
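TRHR-expressing cells loaded with fluo-8 calcium dye were read kinetically (ex 480/em 530) during compound addition, then stimulated with an EC20 of TRH (10 nM final). Enhancement of the Gq-mediated intracellular calcium response was scored.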
D1 ag: Allosteric Agonists of the Human D1 Dopamine Receptor: qHTS; AID 504660, 2011; HEK293 T-REx D1 cells, calcium flux, agonist mode; 1% of 360,000 active; D(1A) dopamine receptor (Homo sapiens), P21728; activation, % at 2 µM
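Agonism was scored from calcium flux recorded over 180 s (1 read/s) after pintool compound addition, following a 10-cycle baseline. Cells were inducible force-coupled HEK293 TREx D1, plated overnight at 30 C and loaded with no-wash calcium dye.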
D1 antag: Antagonist of Human D 1 Dopamine Receptor: qHTS. HEK293 TREx D1 cells, calcium flux, dopamine EC80; hits give low values. AID 504652, 2011. D(1A) dopamine receptor (Homo sapiens), P21728. 3.2% of 360,000 active. activity change, negative = inhibition, % at 10 µM; in the data active = activity change below about -30%
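After overnight tetracycline induction at 30 C, force-coupled D1 HEK293 cells took up a no-wash calcium dye at room temperature. Compounds were added and monitored 180 s, and the response to EC80 dopamine was then recorded.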
A number is an active result; 0 = inactive; - = not tested or not shown; ! = repeats disagree. Cut-off read from the data, not from the text of the source, unless noted: active = activation above about 30%; inactive = the rest.

SMILES	TRHR agonist	D1 potentiator	TRHR PAM	D1 ag	D1 antag
NS(=O)(=O)c1ccc(CCNC(=O)C(=O)c2cn(CC(=O)N3CCOCC3)c3ccccc23)cc1	0	0	34	0	0
CCOC(=O)c1c(C)[nH]c(C)c1C(=O)COC(=O)c1cccc(S(=O)(=O)N(CC)CC)c1	0	0	0	0	-49
COc1ccc(NS(=O)(=O)c2ccc(N3CCCC3)c(NC(=S)Nc3cccc(C)c3C)c2)cc1	0	0	0	0	0
COc1cc(Cl)c(C)cc1NS(=O)(=O)c1c(C)nc2sccn2c1=O	0	0	0	0	-44
Cc1cccc(N2CCN(C(=O)C3CCCN(S(=O)(=O)c4ccc5c(c4)oc(=O)n5C)C3)CC2)c1C (stereo unspecified)	0	0	0	0	-31
O=C1COc2ccc(C(=O)COC(=O)Cc3c(F)cccc3Cl)cc2N1	0	0	0	0	-30.8
CC(C)Cn1c(-c2ccco2)n[nH]c1=S	0	0	34.7	0	0
Cc1ccc(CNC(=O)C(CC(C)C)NS(=O)(=O)c2ccc3c(c2)oc(=O)n3C)cc1 (stereo unspecified)	0	0	0	0	0
N#C/C(=N\O)c1nc2ccccc2s1	0	0	32	0	0
O=C(Nc1ccc(Br)cc1)c1cccc(S(=O)(=O)Nc2ccccn2)c1	0	0	0	0	-61.6
COc1cccc(N/C(N)=N/c2nc(C(F)(F)F)cc(C(F)(F)F)n2)c1	0	0	0	0	0
O=C(/C=C/c1ccccc1)NC(NC(=S)Nc1cc(Cl)ccc1Cl)C(Cl)(Cl)Cl (stereo unspecified)	0	0	0	0	-37
Cc1ccc(CNC(=O)Cn2cc(C(=O)c3ccc(Cl)cc3)c(=O)c3ccc(C)nc32)cc1	0	0	0	0	0
CC(=O)Nc1ccc(S(=O)(=O)Oc2ccc3c(c2)C(C)=CC(C)(C)N3)cc1	0	0	0	0	-42
COc1ccccc1N1CCN(C(=O)c2cc3cc(Br)ccc3oc2=O)CC1	0	0	0	0	0
COc1ccccc1/C=C1/SC(=S)N(CCC(=O)Nc2cccnc2)C1=O	0	0	0	0	0
O=C(C1CC(=O)N(C2CCCC2)C1)N1CCN(c2ccccc2F)CC1 (stereo unspecified)	0	-	0	0	0
Cc1cccc(N2C(=O)N3[C@H](c4ccc(Cl)cc4)[C@@H]4C(=O)N(C5CCCCC5)C(=O)[C@@H]4[C@]3(Cc3ccc(Cl)cc3)C2=O)c1	0	0	0	0	-40
N#Cc1ccc(NC(=O)COCc2cc(-c3ccc4c(c3)OCO4)on2)cc1	0	0	0	0	-39.8
COc1ccc(-c2cn3nc(SCC(=O)NC4CCCCC4)ccc3n2)cc1	0	0	0	0	0
COC(=O)CCn1c(C)cc(C(=O)COc2ccccc2C(N)=O)c1C	0	0	0	0	-56
CC(C)[C@H](NC(=O)c1ccc(Cl)c([N+](=O)[O-])c1)C(=O)NCc1ccc(Cl)cc1Cl	0	0	0	0	-39.2
Cc1ccc(OCc2cc(C(=O)NCc3cn4ccccc4n3)no2)cc1C	0	0	0	0	0
Cc1nnc(NC(=O)CSCc2cc(=O)c3cc(Cl)ccc3[nH]2)s1	0	0	0	0	0
CC(Sc1nnc(-c2ccc(Cl)cc2Cl)n1Cc1ccccc1)C(=O)Nc1nccs1 (stereo unspecified)	0	0	0	0	-46
SMILES	TRHR agonist	D1 potentiator	TRHR PAM	D1 ag	D1 antag
COc1ccc(CCNC(=O)Cn2c(=O)nc(-c3ccccc3)c3cc(Cl)ccc32)cc1OC	0	0	0	0	0
COc1cccc2sc3ccc(NCc4ccc5c(c4)OCO5)cc3c(=O)c12	0	0	0	31	0
Cc1cc(C)c2c(c1)-c1c(ssc1=S)C(C)(C)N2C(=O)CSc1nncn1C	0	0	0	39	0
COc1ccc(S(=O)(=O)N2CCC(C(=O)Nc3ccccc3)CC2)cc1OC	0	0	0	0	0
COc1ccc(C2CC(c3ccc(F)cc3)=NN2c2ccccc2)cc1OC (stereo unspecified)	0	0	0	0	-78
CC1(C)Cc2[nH]c3ccccc3c2C(C)(C)N1	0	0	0	0	0
NS(=O)(=O)c1ccc(CCNC(=O)C2CCCN2S(=O)(=O)c2cccc3nsnc23)cc1 (stereo unspecified)	0	0	32	0	0
Clc1ccc(-c2nc3nc4ccccc4nc3n2Cc2ccco2)cc1	0	0	0	0	-41
COCCN(C(=O)CSc1nnc(-c2cccc(F)c2)n1N)c1c(N)n(CC(C)C)c(=O)[nH]c1=O	0	0	0	0	0
Cc1cc(NC(=O)c2ccc(NC(=O)CCS(=O)(=O)c3cccs3)cc2)ccc1Br	0	0	0	0	-38.0
Cc1cc(OCC(=O)Nc2sc3c(c2C(N)=O)CCCC3)ccc1C(C)C	0	0	0	0	0
COc1ccc(OCc2cc(C(=O)N(C)CCC3CCOCC3)no2)c(Cl)c1	0	0	0	0	-41
COc1cccc(C2CC(=O)Nc3c2c(=O)[nH]c2nc4ccccc4n32)c1 (stereo unspecified)	0	0	0	0	0
COc1ccc(CN(C)C(=O)c2ccc(Cl)c(S(=O)(=O)NCc3cccnc3)c2)cc1F	0	0	0	0	-46.5
O=C(NC1CC2CCCC(C1)N2C(=O)Nc1ccccc1Cl)C1CC1 (stereo unspecified)	0	0	0	0	0
O=C(NCCN1CCOCC1)/C(=C\c1ccc(F)cc1)NC(=O)c1ccccc1	0	0	0	0	0
CCn1cc(C(=O)N2CCN(c3ccccc3F)CC2)c(=O)c2cc(S(=O)(=O)N(C)C)ccc21	0	0	0	0	0
CC(C)c1ccc(CNc2nc(-c3ccco3)nn2C(=O)c2ccc([N+](=O)[O-])cc2)cc1	0	0	0	0	0
COc1ccc(Cn2c(CCC(=O)NCc3ccc(Cl)cc3)nc3cccnc32)cc1	0	0	0	0	0
COc1ccc(COc2ncnc3ccc(Br)cc23)cc1F	0	32	0	0	0
Cc1ccc(C(=O)CSc2ncc3c(n2)-c2ccccc2N(Cc2ccc(Cl)cc2)S3(=O)=O)cc1	0	0	0	0	0
COc1ccccc1N1CCN(CCCCN2C(=O)C3CCCCN3C2=O)CC1 (stereo unspecified)	0	0	0	0	0
COc1c(Cl)cc(C(=O)Nc2ccccc2-c2ccccc2)cc1Cl	0	0	0	0	-31
COc1ccccc1N1CCN(C(=O)CCc2c[nH]c3ccccc23)CC1	0	0	0	0	-38.4
Cc1cc(C)nc(N2CCC(C(=O)O)CC2)n1	0	0	0	0	-32
SMILES	TRHR agonist	D1 potentiator	TRHR PAM	D1 ag	D1 antag
Cc1cc(C(=O)N/N=C/C(Cl)=C/c2ccccc2)c(C)o1	0	0	0	0	-32.6
CCOC(=O)C1(C)C=C(Nc2ccc(C(N)=O)cc2)C(=O)N1c1ccccc1 (stereo unspecified)	0	0	0	0	0
COC(=O)c1cc(NC(=O)CSc2ncn[nH]2)ccc1Cl	0	0	0	0	-44.0
O=S(=O)(c1ccc(F)cc1)N1CCN(Cc2nnc(-c3ccccc3)o2)CC1	0	0	0	0	0
O=S(=O)(c1ccc2ccccc2c1)N1CCN(Cc2ccccn2)CC1	0	0	0	51	0
COc1ccc(N2CCN(C(=O)c3[nH]c4ccc(OC)cc4c3C)CC2)cc1	0	0	0	0	0
Cc1ccc2c(c1)[nH]c1c(=O)n(CCC3=CCCCC3)cnc12	0	0	0	0	-32

Compound activity as filed in PubChem BioAssay.
